# Shown are actives, neighbours in structure and some others; about 5.4% of the full set was active somewhere.
# RORgamma inh – ROR gamma (mouse) transcription inhibition | P51450 | Drosophila S2 Gal4-RORgamma UAS-luciferase reporter, 20 h | Potency, µM (titrated, usually from 53.6 µM), for inactives: at the top dose activity change, negative = inhibition, most hits filed as inhibitors | 310,000 compounds, 5.4% hits | AID 2551; note: potency is the fitted concentration of half-maximal effect; % is set by controls: 0 for no effect and ±100 for the full control effect; nearly all actives have a fitted effect of over 60% in size
#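 Using a luciferase readout, inhibitors were identified by reduced reporter activity in Drosophila cells coexpressing a copper-inducible Gal4–ROR gamma fusion and UAS-driven Photinus luciferase, incubated 20 hr after 700 uM copper sulfate.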
# p53 reactivator – re-activators of mutant p53 | H1299 p53-A138V BP100-luciferase reporter, luminescence, 24 h | Potency, µM (series often up to 92.2 µM), for the others: at the highest dose activity change, positive = activation, actives largely listed as activators | 320,000 compounds, 0.063% hits | AID 504706; note: potency is the fitted concentration of half-maximal effect; % of control where 0% means no effect; nearly all actives have a fitted effect of over 45% in size
#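 p53-null H1299 cells stably carrying temperature-sensitive p53-A138V and a BP100-luciferase reporter were pinned with compounds (4-point, 1:5 series) and held 24 hrs at 37 deg C. Luminescence was read 10 min after detection reagent.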
# CtBP-E1A blk – blocks the CtBP interaction with E1A. AlphaScreen GST-E1A/His-CtBP binding, 1536-well; stronger effect = lower value. activity change, % (no concentration beside the values). 340,000 compounds, 0.49% hits. AID 651724; in the data active = activity change below about -65%; inconclusive = mostly about -30% to -63%; note: % is set by controls: 0 for no effect and ±100 for the full control effect
#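 Protein mix (5X: 125 nM each GST-E1A, His-CtBP) was incubated with pinned compound 2 h at 37 deg C in dark, in 50 mM Tris pH 8.0 buffer with 300 mM NaCl. Glutathione donor and nickel acceptor beads followed; AlphaScreen signal read after 1 h.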
# VP16 counter – counter-screen for ROR gamma inhibitors: Gal4-VP16 reporter. Drosophila S2 Gal4-VP16 UAS-luciferase, luminescence, 20 h. Potency, µM (titrated, usually from 53.6 µM), inactives show at the highest dose activity, negative = inhibition, hits mostly inhibitors. 310,000 compounds, 3.5% hits. AID 2546;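 note: Gal4-VP16 expression switched on by copper sulfate through the metallothionein promoter; potency is the fitted concentration of half-maximal effect; % is set by controls: 0 for no effect and ±100 for the full control effect; nearly all actives have a fitted effect of over 50% in size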
# Six1-Eya2 inh – inhibitors of human Six1/Eya2 interaction. AlphaScreen GST-Six1/His-Eya2 binding, biochemical; stronger effect = lower value. activity change, % (no concentration beside the values). 360,000 compounds, 0.56% hits; in the data active = activity change below about -65%; inconclusive = mostly about -30% to -63%; note: % is set by controls: 0 for no effect and ±100 for the full control effect
# Target sequence (O00167 whole entry, looked up): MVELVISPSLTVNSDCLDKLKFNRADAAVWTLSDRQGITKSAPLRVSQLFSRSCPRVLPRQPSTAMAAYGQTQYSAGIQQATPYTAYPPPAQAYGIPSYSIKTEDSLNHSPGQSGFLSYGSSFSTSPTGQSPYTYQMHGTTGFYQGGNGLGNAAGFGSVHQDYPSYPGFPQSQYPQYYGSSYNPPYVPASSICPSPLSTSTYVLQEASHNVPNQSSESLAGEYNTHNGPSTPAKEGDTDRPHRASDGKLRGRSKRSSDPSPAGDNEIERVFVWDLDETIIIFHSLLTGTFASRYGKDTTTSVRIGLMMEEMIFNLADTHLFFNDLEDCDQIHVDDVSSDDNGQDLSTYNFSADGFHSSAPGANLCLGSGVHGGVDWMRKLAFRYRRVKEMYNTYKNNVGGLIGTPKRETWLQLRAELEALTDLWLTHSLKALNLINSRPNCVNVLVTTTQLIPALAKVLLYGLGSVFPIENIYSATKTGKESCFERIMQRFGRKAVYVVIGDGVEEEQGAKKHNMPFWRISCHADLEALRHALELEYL
# Target sequence (Q15475 whole entry, looked up): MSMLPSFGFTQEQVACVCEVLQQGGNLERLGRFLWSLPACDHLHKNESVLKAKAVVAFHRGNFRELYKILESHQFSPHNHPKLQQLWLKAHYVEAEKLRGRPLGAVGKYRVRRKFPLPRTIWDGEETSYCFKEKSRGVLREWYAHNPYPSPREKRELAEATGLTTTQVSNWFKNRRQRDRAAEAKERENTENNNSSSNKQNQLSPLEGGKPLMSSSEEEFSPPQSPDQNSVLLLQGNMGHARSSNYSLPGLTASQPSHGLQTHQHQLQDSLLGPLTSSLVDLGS
#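 Six1/Eya2 binding was read as AlphaScreen signal after compounds were pinned into GST-Six1 plus His-tagged Eya2 (5X stock 250/500 nM) in pH 8.0 Tris/NaCl/TCEP buffer, beads added, then incubated 1 h, 37 C, dark.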
# * = called active by the depositor; u = inconclusive; x = no result given; [ ] = remark or other dose. Unless noted, calls come from the whole dose curve; as a rule, active = well fitted curve in the direction sought with a large enough effect; inconclusive = small, poorly fitted or top-dose-only effect, or another doubt; inactive = no such curve, though single readings can be large; an effect the other way counts as inactive or inconclusive.
SMILES,RORgamma inh,p53 reactivator,CtBP-E1A blk,VP16 counter,Six1-Eya2 inh
O=C1CCCc2c1sc1nc3n(c(=O)c21)CCCCC3,u,u,-2,-8%,-2
O=C(NC(=S)NCc1cccnc1)c1ccc([N+](=O)[O-])cc1,8.9µM*,10%,x,u,6
N/C(=N\N=C/c1ccc(F)cc1)N/N=C\c1ccc(F)cc1,u,x,x,-1%,1
Brc1ccc(-c2nn3c(-c4ccncc4)nnc3s2)o1,17%,4%,x,1%,x
Cc1ccc2nc(C3CCCN(C(=S)Nc4cccc(C)c4C)C3)[nH]c2c1 (configuration not stated),11µM*,-7%,-13,u,-8
CCC(C)c1ccccc1N1CC(C(=O)NCCCn2nc(C)cc2C)CC1=O (configuration not stated),x,-14%,5,x,-4
COc1ccc(C2NCCc3c2[nH]c2ccccc32)cc1COc1ccc(F)cc1 (configuration not stated),10µM*,-27%,u,8.9µM*,-21
CC(=O)Nc1ccc2[nH]c3ccccc3c2c1,35%,19%,3,1%,2
Cc1ccc(NC(=O)C2CCN(S(=O)(=O)c3ccc4c(c3)NC(=O)C(C)S4)CC2)cc1Cl (configuration not stated),u,-4%,x,7.1µM*,4
CCN1/C(=C/c2cc[n+](CCCS(=O)(=O)[O-])c3ccccc23)Sc2ccccc21,6%,0%,-12,-4%,0
COc1ccccc1CCc1nnc(CCC(=O)NC(C)Cn2nc(C)cc2C)o1 (configuration not stated),-1%,0%,4,-1%,6
COC(=O)c1sc(S(=O)(=O)Nc2c(C)nn(C)c2C)c(C(=O)OC)c1C,x,2%,3,x,-5
COCc1ccc(CN2CCC(n3nccc3NC(=O)CCOc3ccccc3)CC2)o1,8.9µM*,-11%,0,u,4
O=C(O)c1ccc(Nc2nc(-c3ccccc3)nc3ccccc23)cc1,0%,0%,x,-7%,u
COc1ccc(CCn2c(C)cc(C(=O)CCl)c2C)cc1OC,11µM*,u,-11,20µM*,11
c1ccc(NCc2nc3ccccc3n2CCOc2ccccc2)cc1,13µM*,u,1,u,-1
C/C(=N\NC(=O)c1ccc([N+](=O)[O-])cc1)c1cc2ccccc2oc1=O,16µM*,u,u,u,u
CSc1nnc(-c2ccccc2SC)o1,-2%,-5%,x,6%,10
CN(C)c1cccc(-c2nnc(SCCCC#N)o2)c1,11µM*,-4%,-4,u,-3
O=C1C(C2=NC(C(=O)O)C3C(=O)N(c4ccccc4)C(=O)C23)=C(O)c2ccccc21 (configuration not stated),11µM*,-8%,-1,13µM*,12
C=CCn1c(-c2cccc3ccccc23)n[nH]c1=S,3.5µM*,-3%,-4,10µM*,5
Cc1cccc(-c2n[nH]c(=S)n2/N=C/c2cccs2)c1,5µM*,-3%,x,10µM*,-11
Cc1cc(C(=O)COC(=O)c2ccc[nH]c2=O)c(C)n1C,u,u,-2,u,-5
Cc1cccc(NC(=O)Oc2ccc(Cl)c3cccnc23)c1,x,x,u,x,-92*
Cc1cccc(C(=O)Nc2sc3c(c2C#N)CCCCC3)c1,7.9µM*,u,2,u,13
SMILES,RORgamma inh,p53 reactivator,CtBP-E1A blk,VP16 counter,Six1-Eya2 inh
Cc1cc(-c2nnc(CCC(=O)NCc3ccc(OC(F)(F)F)cc3)o2)no1,-7%,6%,17,0%,3
CCOCCCNC(=S)Nc1ccc(S(N)(=O)=O)cc1,30%,-1%,5,u,2
COc1ccc(-c2nnc(NC(=O)CS(=O)(=O)c3ccc(F)cc3)o2)cc1,x,11%,u,x,u
Cc1cc(OCC(=O)Nc2ccncc2)cc(C)c1Br,0%,-1%,4,11µM*,7
O=C1NCCCc2c1oc1ccc(O)cc21,20%,u,-13,u,-18
Cn1c2ccccc2c2nnc(NN)nc21,-13%,-1%,u,0%,-18
Cc1nc2ccccn2c1-c1csc(NCc2ccco2)n1,11µM*,12%,-3,u,-8
COc1cc(/C=C2\SC(=S)N(NC(=O)c3ccc(O)c(OC)c3)C2=O)ccc1O,7.1µM*,9%,u,u,-6
COC(=O)c1cccc(/C=N/NC(N)=S)c1O,2µM*,5%,x,7.1µM*,-66*
O=C(COc1ccc(/C=N/NC(=O)c2cc3ccccc3o2)cc1Cl)Nc1ccccc1,1.3µM*,7%,4,0.89µM*,-2
CCOC(=O)c1sc(NC(=S)NC(=O)c2ccccc2)c(C(=O)OCC)c1C,2.2µM*,0%,2,u,-4
Cc1nc(N2CCN(Cc3ccc(Cl)cc3)CC2)c2oc3ccccc3c2n1,-35%,-1%,-4,-5%,-16
N#Cc1c(NC(=O)c2ccc(Cn3cc(Br)cn3)o2)sc2c1CCCCCC2,5.6µM*,4%,13,-10%[0.365 µM],1
Cc1ccc(C(=O)Nc2nccs2)cc1S(=O)(=O)N1CCCCC1,14µM*,29%,-23,u,-23
CCc1ccc(OCC(=O)Nc2ccncc2)cc1,39%[1.91 µM],x,x,3.5µM*,-3
C[C@@H](c1ccccc1)N1C[C@@H](COCc2ccccc2)Oc2cc(N3CC[C@@H](N(C)C)C3)ccc2S1(=O)=O,x,x,u,x,-25
COc1ccc(C(=O)OCC(=O)Nc2ccc3[nH]c(=O)[nH]c3c2)cc1,x,-3%,3,x,-2
Cc1cc(N/N=C/c2ccc(F)cc2)nc(-n2nc(C)cc2C)n1,0.079µM*,0%,-3,0.32µM*,-3
C[C@@H]1OC(Oc2ccccc2-c2cc(=O)c3c(O)cc(O)c([C@@H]4O[C@H](CO)[C@@H](O)[C@H](O)[C@H]4O)c3o2)[C@H](O)[C@H](O)[C@H]1O (some centres not stated),-17%,x,x,-4%,x
CC1=NN(c2ccccc2)C(=O)C1N=Nc1ccc(N)cc1 (configuration not stated),3%,-2%,u,8.9µM*,-71*
O=c1c(-c2cccs2)nc2cnc(N3CCNCC3)nc2n1Cc1cccs1,18µM*,x,x,8.9µM*,x
O=S(=O)(Nc1ccccc1)C1CCCCC1,x,x,22,x,14
Cn1c(-c2c(N)n(CCc3ccccc3)c3nc4ccccc4nc23)nc2ccccc21,u,11%,43,13µM*,31
CC1(C)SC2C(C(=O)O)N=C(Cc3ccccc3)N2C1C(=O)O (configuration not stated),x,x,-84*,x,-81*

# Compound activity as filed in PubChem.
